The target in assay [1] is Estrogen receptor (Homo sapiens) (UniProt P03372). The assay is described as follows: OT_ERa_GFPERaERE_0480: Odyssey Thera (OT) 8-hour HeLa Transcription Induction Assay for Estrogen Receptor (AID 2283381; active means hit-call score of the fitted dose curve at least 0.9, where 1 is the maximum; inactive means score below 0.9). In outline:
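HeLa cells expressing GFP reporter under estrogen response element, imaged 8 h after dosing. GFP induction quantified by high-content fluorescence microscopy image analysis; gain of signal fitted versus DMSO.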

The target is the same in assay [2]. Put plainly: OT_ERa_GFPERaERE_0120: Odyssey Thera (OT) 2-hour HeLa Transcription Induction Assay for Estrogen Receptor (AID 2283382). In outline: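 HeLa cells were dosed for 2 h, then GFP reporter induction was quantified by fluorescence microscopy with high-content image analysis. Gain of signal fitted against DMSO baseline.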
The target in assay [3] is Bile acid receptor (Homo sapiens) (UniProt Q96RI1). The assay is described as follows: OT_FXR_FXRSRC1_0480: Odyssey Thera (OT) 8-hour HEK293T Protein-Complementation Assay for Farnesoid X receptor/SRC-1 Co-activator (AID 2283383). In outline:
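HEK293T protein-fragment complementation assay: FXR and SRC-1 coactivator are fused to reporter fragments, and their interaction restores a fluorescent reporter. Readout was taken 8 h after dosing, with gain of signal fit relative to DMSO.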

The target is the same in assay [4]. Put plainly: OT_FXR_FXRSRC1_1440: Odyssey Thera (OT) 24-hour HEK293T Protein-Complementation Assay for Farnesoid X receptor/SRC-1 Co-activator (AID 2283384). In outline: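 HEK293T cells, 24 h after chemical dosing. FXR–SRC-1 coactivator interaction read as fluorescence from protein-fragment complementation of a split reporter. Gain of signal fitted against DMSO baseline.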

Assay [5] addresses Retinoic acid receptor RXR-alpha (Homo sapiens) (UniProt P19793). The assay is described as follows: OT_NURR1_NURR1RXRa_0480: Odyssey Thera (OT) 8-hour HEK293T Protein Complementation Assay for Nurr1/retinoid X receptor (RXR) (AID 2283385). In outline: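 HEK293T cells expressing Nurr1 and RXRα fused to reporter fragments (protein-fragment complementation); fluorescence measured 8 h after dosing. Gain of signal fitted relative to DMSO.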

The target is the same in assay [6]. The assay is described as follows: OT_NURR1_NURR1RXRa_1440: Odyssey Thera (OT) 24-hour HEK293T Protein Complementation Assay for Nurr1/retinoid X receptor (RXR) (AID 2283386). In outline:
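HEK293T protein-fragment complementation of Nurr1 and RXRα fused to reporter fragments; compounds 24 h. Fluorescence gain from reconstituted reporter fitted versus DMSO.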

Assay [7] addresses Peroxisome proliferator-activated receptor gamma (Homo sapiens) (UniProt P37231). The assay is described as follows: OT_PPARg_PPARgSRC1_0480: Odyssey Thera (OT) 8-hour Protein-Complementation Assay for Peroxisome Proliferator-activated Receptor Gamma / SRC-1 Co-activator (AID 2283387).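 Further: nuclear to cytoplasmic split Venus YFP fluorescence ratio reporting PPARg SRC-1 interaction.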 In outline:
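HEK293T transiently transfected with PPARg and SRC-1 fused to Venus YFP fragments, compounds 8 h at 37C. Fixed, Draq5-stained cells imaged; nuclear/cytoplasmic 488 nm fluorescence ratio over at least 350 cells per image; gain fitted versus DMSO.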

Assay [8] has the same target. The assay is described as follows: OT_PPARg_PPARgSRC1_1440: Odyssey Thera (OT) 24-hour Protein-Complementation Assay for Peroxisome Proliferator-activated Receptor Gamma/ SRC-1 Co-activator (AID 2283388). In outline:
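Cells carrying the PPARg/SRC-1 fragment-complementation reporter receive compound for 24 hours, are fixed and counterstained with Draq5, then imaged. Increased nuclear relative to cytoplasmic YFP fluorescence above DMSO baseline indicates binding activity.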

Assay [9] can be described thus: CEETOX_H295R_11DCORT: CeeTox H295R High-throughput Steroidogenesis Assay for 11-Deoxycortisol (11DCORT) (AID 2283432; active means hit-call score of the fitted dose curve at least 0.9, where 1 is the maximum; inactive means score below 0.9;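 on AC50: 11-deoxycortisol secreted into the medium measured by LC-MS/MS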). To be noted: actives raise or lower the signal. In outline: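 H295R cells prestimulated 48 h with 10 uM forskolin, then exposed 48 h to chemical in 0.1% DMSO. 11-Deoxycortisol in medium quantified by HPLC-MS/MS after MTBE extraction; bidirectional fit versus DMSO. MTT viability read in same wells.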

A short description of assay [10]: CEETOX_H295R_OHPREG: CeeTox H295R High-throughput Steroidogenesis Assay for OH-Pregnenolone (OHPREG) (AID 2283434; active means hit-call score of the fitted dose curve at least 0.9, where 1 is the maximum; inactive means score below 0.9). To be noted: actives raise or lower the signal. In outline:
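Hormone levels in spent medium were measured by tandem mass spectrometry following liquid-liquid extraction. Cells (H295R) had been forskolin-stimulated (10 uM, 48 h) before a 48 h chemical exposure at 0.1% DMSO, with activity fitted in both directions against DMSO.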

Assay [11] in a line: CEETOX_H295R_OHPROG: CeeTox H295R High-throughput Steroidogenesis Assay for OH-Progesterone (OHPROG) (AID 2283435; active means hit-call score of the fitted dose curve at least 0.9, where 1 is the maximum; inactive means score below 0.9;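 on AC50: human adrenal H295R cells primed 48 h with 10 µM forskolin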). To be noted: actives raise or lower the signal. In outline:
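H295R adrenal cells prestimulated 48 h with 10 uM forskolin, then exposed 48 h to chemical (0.1% DMSO final). 17alpha-hydroxyprogesterone in medium quantified by HPLC-MS/MS; bidirectional fit versus DMSO, with MTT viability measured in the same wells.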

Assay [12] can be described thus: CEETOX_H295R_ANDR: CeeTox H295R High-throughput Steroidogenesis Assay for Androstenedione (ANDR) (AID 2283436; active means hit-call score of the fitted dose curve at least 0.9, where 1 is the maximum; inactive means score below 0.9). To be noted: actives raise or lower the signal. In outline: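 Read-out is androstenedione secreted into medium, measured by tandem mass spectrometry after liquid-liquid extraction. Cells were H295R, dosed for 48 h per modified OECD 456; activity fitted in both directions relative to DMSO.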

The nature of assay [13]: CEETOX_H295R_CORTIC: CeeTox H295R High-throughput Steroidogenesis Assay for Corticosterone (CORTIC) (AID 2283437; active means hit-call score of the fitted dose curve at least 0.9, where 1 is the maximum; inactive means score below 0.9;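 further: corticosterone secreted into medium quantified by mass spectrometry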;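 on AC50: human H295R adrenal cells prestimulated with forskolin before chemical exposure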). To be noted: actives raise or lower the signal. In outline:
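Corticosterone secreted into medium is measured by reverse-phase HPLC with tandem MS following liquid-liquid extraction. Cells are forskolin-stimulated (10 uM, 48 h) before 48 h test exposure; activity fitted in both directions against DMSO.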

Assay [14] is described as follows: CEETOX_H295R_CORTISOL: CeeTox H295R High-throughput Steroidogenesis Assay for Cortisol (AID 2283438; active means hit-call score of the fitted dose curve at least 0.9, where 1 is the maximum; inactive means score below 0.9;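 further: cortisol secreted into medium quantified by LC-MS/MS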). To be noted: actives raise or lower the signal. In outline: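 Forskolin-primed H295R cells (10 uM, 48 h) treated 48 h with test chemical in 0.1% DMSO. Cortisol in medium quantified by MTBE extraction and HPLC-MS/MS; bidirectional fit vs DMSO, MTT viability in same wells.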

The nature of assay [15]: CEETOX_H295R_DOC: CeeTox H295R High-throughput Steroidogenesis Assay for DOC (AID 2283439; active means hit-call score of the fitted dose curve at least 0.9, where 1 is the maximum; inactive means score below 0.9). To be noted: actives raise or lower the signal. In outline: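 H295R cells prestimulated 48 h with 10 uM forskolin, then exposed 48 h to test chemical (0.1% DMSO final). Medium 11-deoxycorticosterone measured by HPLC-MS/MS after MTBE extraction; bidirectional fit vs DMSO, viability checked by MTT in same wells.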

The nature of assay [16]: CEETOX_H295R_ESTRADIOL: CeeTox H295R High-throughput Steroidogenesis Assay for Estradiol (AID 2283440; active means hit-call score of the fitted dose curve at least 0.9, where 1 is the maximum; inactive means score below 0.9;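 further: estradiol secreted into medium quantified by LC-MS/MS after dansyl derivatisation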). To be noted: actives raise or lower the signal. In outline:
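Readout is estradiol in conditioned medium, quantified by reverse-phase HPLC-MS/MS against a 7-point standard curve. Cells: H295R, forskolin-stimulated, then dosed 48 h in 0.1% DMSO; activity fitted in both directions relative to DMSO.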

Assay [17] in a line: CEETOX_H295R_ESTRONE: CeeTox H295R High-throughput Steroidogenesis Assay for Estrone (AID 2283441; active means hit-call score of the fitted dose curve at least 0.9, where 1 is the maximum; inactive means score below 0.9;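 further: estrone secreted into medium measured by LC-MS/MS after dansyl derivatization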). To be noted: actives raise or lower the signal. In outline: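 H295R cells prestimulated 48 h with 10 uM forskolin, then exposed 48 h to chemicals in 0.1% DMSO final; estrone in medium extracted with MTBE, dansyl-derivatized, quantified by HPLC-MS/MS; bidirectional fitting versus DMSO, viability by MTT.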

Assay [18] can be described thus: CEETOX_H295R_PROG: CeeTox H295R High-throughput Steroidogenesis Assay for Progesterone (PROG) (AID 2283442; active means hit-call score of the fitted dose curve at least 0.9, where 1 is the maximum; inactive means score below 0.9;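 on AC50: human H295R adrenal cells primed with 10 µM forskolin before dosing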). To be noted: actives raise or lower the signal. In outline:
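Measured analyte is progesterone secreted by H295R cells at 48 h of chemical treatment, following 10 uM forskolin priming. Quantitation used HPLC-MS/MS against a 7-point standard curve; cytotoxicity was checked by MTT absorbance.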

The nature of assay [19]: CEETOX_H295R_TESTO: CeeTox H295R High-throughput Steroidogenesis Assay for Testosterone (TESTO) (AID 2283457; active means hit-call score of the fitted dose curve at least 0.9, where 1 is the maximum; inactive means score below 0.9;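 on AC50: cells exposed to chemicals for 48 h before medium collection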). To be noted: actives raise or lower the signal. In outline: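 Steroidogenesis in H295R cells following OECD 456 with minor changes; 48 h exposure. Medium testosterone by HPLC-MS/MS, DMSO as baseline, with MTT viability run in parallel.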
The target of assay [20] is Estrogen receptor beta (Homo sapiens) (UniProt Q92731). Put plainly: OT_ER_ERbERb_1440: Odyssey Thera (OT) 24-hour HEK293T Protein-Complementation Assay for Estrogen Receptor-beta/-beta Homodimer (AID 2283380).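 Further: fluorescence gain from ER beta LBD homodimer complementation read by laser scanning cytometry; scored as signal increase over DMSO baseline for both agonists and antagonists.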 In outline: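 Fluorescence increase, nuclear for agonists or whole-cell for antagonists, relative to DMSO vehicle, quantified by laser scanning cytometer after fixation and Draq5 staining. Readout from 24 h treatment of HEK293T cells carrying complementation-paired ER beta LBD (aa 310-547).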
Estrogen receptor beta (Homo sapiens), sequence (Q92731 whole entry, looked up, the tested form may be a part): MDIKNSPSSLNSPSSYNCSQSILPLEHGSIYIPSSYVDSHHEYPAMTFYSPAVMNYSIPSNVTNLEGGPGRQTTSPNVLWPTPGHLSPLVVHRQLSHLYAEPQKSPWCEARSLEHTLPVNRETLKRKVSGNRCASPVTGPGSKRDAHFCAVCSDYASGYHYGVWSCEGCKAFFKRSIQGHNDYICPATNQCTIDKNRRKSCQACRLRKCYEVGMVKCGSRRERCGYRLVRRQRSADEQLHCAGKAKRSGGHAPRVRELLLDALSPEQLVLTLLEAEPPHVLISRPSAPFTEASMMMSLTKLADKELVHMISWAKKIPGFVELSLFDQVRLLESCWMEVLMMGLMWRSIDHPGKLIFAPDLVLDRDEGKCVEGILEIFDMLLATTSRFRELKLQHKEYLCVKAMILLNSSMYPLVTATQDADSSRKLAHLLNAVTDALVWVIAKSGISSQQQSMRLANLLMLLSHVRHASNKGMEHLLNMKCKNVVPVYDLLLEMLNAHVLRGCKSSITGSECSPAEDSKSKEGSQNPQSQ

Inconclusive results are not listed. Calls of active or inactive are those of the source. How the source made its calls, unless noted: active means hit-call score of the fitted dose curve at least 0.9, where 1 is the maximum; inconclusive means response in the unintended direction; inactive means score below 0.9.

Retinoic acid receptor RXR-alpha (Homo sapiens), sequence (P19793 whole entry, looked up, the tested form may be a part): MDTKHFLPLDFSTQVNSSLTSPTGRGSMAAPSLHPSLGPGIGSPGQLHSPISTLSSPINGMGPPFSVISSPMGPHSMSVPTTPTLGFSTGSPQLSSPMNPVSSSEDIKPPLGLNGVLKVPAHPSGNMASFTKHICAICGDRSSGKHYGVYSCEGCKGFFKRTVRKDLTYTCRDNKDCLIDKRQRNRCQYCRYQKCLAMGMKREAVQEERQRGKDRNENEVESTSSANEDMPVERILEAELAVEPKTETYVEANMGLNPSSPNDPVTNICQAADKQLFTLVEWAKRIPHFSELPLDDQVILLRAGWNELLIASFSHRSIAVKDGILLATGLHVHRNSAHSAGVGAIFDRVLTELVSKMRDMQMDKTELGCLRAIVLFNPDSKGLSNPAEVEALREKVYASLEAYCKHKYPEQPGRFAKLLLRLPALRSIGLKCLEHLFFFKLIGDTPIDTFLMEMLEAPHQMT
Peroxisome proliferator-activated receptor gamma (Homo sapiens), sequence (P37231 whole entry, looked up, the tested form may be a part): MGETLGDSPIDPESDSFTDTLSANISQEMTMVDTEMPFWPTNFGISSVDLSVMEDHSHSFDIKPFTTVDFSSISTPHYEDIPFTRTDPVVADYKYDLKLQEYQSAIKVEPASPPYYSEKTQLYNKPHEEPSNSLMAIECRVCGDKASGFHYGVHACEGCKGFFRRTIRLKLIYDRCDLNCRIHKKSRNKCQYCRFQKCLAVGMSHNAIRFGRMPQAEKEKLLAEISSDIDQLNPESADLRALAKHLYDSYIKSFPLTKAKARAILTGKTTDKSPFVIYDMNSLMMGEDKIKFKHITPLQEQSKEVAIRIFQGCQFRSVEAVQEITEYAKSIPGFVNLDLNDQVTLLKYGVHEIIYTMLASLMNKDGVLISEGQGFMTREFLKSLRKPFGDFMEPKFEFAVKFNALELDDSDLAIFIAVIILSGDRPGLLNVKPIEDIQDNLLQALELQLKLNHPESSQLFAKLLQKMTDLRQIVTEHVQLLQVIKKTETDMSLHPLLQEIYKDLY
Bile acid receptor (Homo sapiens), sequence (Q96RI1 whole entry, looked up, the tested form may be a part): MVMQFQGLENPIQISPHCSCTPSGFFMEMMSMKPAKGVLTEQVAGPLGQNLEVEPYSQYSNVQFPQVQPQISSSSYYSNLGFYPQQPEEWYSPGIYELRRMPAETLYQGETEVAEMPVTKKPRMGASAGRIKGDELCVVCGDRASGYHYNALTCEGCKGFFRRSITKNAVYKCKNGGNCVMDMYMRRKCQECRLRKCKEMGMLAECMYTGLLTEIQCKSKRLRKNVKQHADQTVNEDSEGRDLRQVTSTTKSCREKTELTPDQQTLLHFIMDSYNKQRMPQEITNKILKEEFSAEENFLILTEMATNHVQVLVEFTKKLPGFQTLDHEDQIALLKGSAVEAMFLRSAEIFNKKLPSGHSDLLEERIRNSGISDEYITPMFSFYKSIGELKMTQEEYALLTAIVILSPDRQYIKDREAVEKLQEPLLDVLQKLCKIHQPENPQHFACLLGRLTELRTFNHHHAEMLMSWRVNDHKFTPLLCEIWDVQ
Estrogen receptor (Homo sapiens), sequence (P03372 whole entry, looked up): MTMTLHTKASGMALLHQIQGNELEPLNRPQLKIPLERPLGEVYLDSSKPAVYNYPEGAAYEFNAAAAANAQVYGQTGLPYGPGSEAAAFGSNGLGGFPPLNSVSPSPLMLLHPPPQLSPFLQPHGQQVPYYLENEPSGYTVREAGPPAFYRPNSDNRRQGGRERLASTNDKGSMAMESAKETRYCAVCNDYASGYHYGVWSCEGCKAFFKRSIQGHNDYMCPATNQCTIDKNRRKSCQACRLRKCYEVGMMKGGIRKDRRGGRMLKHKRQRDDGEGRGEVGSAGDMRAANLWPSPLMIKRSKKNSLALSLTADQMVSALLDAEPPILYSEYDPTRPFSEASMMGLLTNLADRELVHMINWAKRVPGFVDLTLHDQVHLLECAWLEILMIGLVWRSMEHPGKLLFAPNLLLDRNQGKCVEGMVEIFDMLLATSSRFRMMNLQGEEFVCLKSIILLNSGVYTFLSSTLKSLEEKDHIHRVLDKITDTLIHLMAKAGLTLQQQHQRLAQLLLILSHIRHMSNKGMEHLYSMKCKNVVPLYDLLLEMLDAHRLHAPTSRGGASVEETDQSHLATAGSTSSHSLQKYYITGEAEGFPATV

With `O=S(=O)(O)c1ccc2ccccc2c1`, the compound was classed as inactive in assay [1], in assay [2], in assay [3], in assay [4], in assay [5] and in assay [6]. Besides, the result in assay [7] and in assay [8] was inactive.

Usually AC50 stands for the concentration at which the activity in the assay is half-maximal. Regarding `CC(=O)Nc1ccc(N=Nc2cc(C)ccc2O)cc1`, the AC50 is 33.7 µM (active) in assay [9]; 16 µM (active) in assay [11]; 25 µM (active) in assay [12]; 25 µM (active) in assay [13]; 20.9 µM (active) in assay [18]; 31.5 µM (active) in [19]. For the same compound, the compound was classed as inactive in assay [10], in assay [14], in assay [15], in [16] and in assay [17].

`CCCCOc1ccc(N)cc1`: the values for the AC50 in assay [20] and in assay [4] were 25.2 µM (active) and 36.9 µM (active), respectively. Further, the call in assay [1], in assay [2], in [3], in assay [5], in [6] and in assay [7] was inactive. In [8], the result was inactive.

`Cc1cccc(N(C)C)c1`: the call in assay [9], in assay [10], in assay [11], in assay [12], in assay [13] and in assay [14] was inactive. Also, the compound was classed as inactive in assay [15], in assay [16], in [17], in assay [18] and in assay [19].

Turning to `C#C[C@]1(O)CC[C@H]2[C@@H]3CCc4cc(OC)ccc4[C@H]3CC[C@@]21C`, the AC50 was 0.0277 µM (active) in assay [1]; 0.0294 µM (active) in assay [2]; 60.4 µM (active) in [3]; 46.8 µM (active) in [4]; 78.8 µM (active) in assay [6]; 7.82 µM (active) in assay [11]. The half-maximal activity concentration (AC50) in [18] was 3.58 µM (active). For the same compound, the compound was classed as inactive in [5], in [7], in assay [8], in assay [9], in [10] and in [14]. Also, in assay [15], the call was inactive.

In the case of `CCCCCCOC(=O)c1ccccc1O`, the call in assay [20], in [1], in assay [2], in assay [3], in assay [4] and in assay [5] was inactive. Moreover, the call in [6] and in assay [8] was inactive.

For the compound `Cc1ccc(S(=O)(=O)NCl)cc1`, the compound was classed as inactive in assay [20], in assay [1], in assay [2], in [6], in assay [7] and in assay [8].

In the case of `O=C(OCCOCCOCCOC(=O)c1ccccc1)c1ccccc1`, the compound was called inactive in [20], in [1], in assay [2], in assay [3], in assay [4] and in assay [8].

For `CN(C)Cc1ccccc1O`, the outcome in [20], in assay [1], in [2], in [4], in [6] and in assay [8] was inactive.

As for `C1COCCN1`, the result in assay [20], in assay [1], in [2], in assay [5] and in [6] was inactive.

As for `c1ccc(B(c2ccccc2)c2ccccc2)cc1`, the outcome in [1], in [3], in [4], in [5], in assay [6] and in assay [7] was inactive. Besides, the compound was classed as inactive in [8], in assay [11], in assay [13] and in [14]. Moreover, the half-maximal activity concentration (AC50) in assay [2] is 45.8 µM (active); in assay [9], 33.7 µM (active); in assay [10], 15 µM (active); in assay [15] it was 8.03 µM (active); in assay [18], 12.6 µM (active).

For the compound `CCCCCCOC(=O)c1ccccc1`, the compound was called inactive in assay [20], in assay [1], in [2], in [3], in assay [5] and in assay [7]. For the same compound, the outcome in assay [8] was inactive.

Consider `Nc1ccc(Oc2cccc(Oc3ccc(N)cc3)c2)cc1`, for which the compound was classed as inactive in assay [9], in assay [10], in assay [15], in [16] and in [17]. For the same compound, the AC50 in assay [11] was 2.87 µM (active); in assay [13] it was 2.84 µM (active); in assay [14], 3.6 µM (active); in assay [18] it was 3.9 µM (active).
